Bioassay records as filed in PubChem BioAssay.
D1 agonist = Allosteric Agonists of the Human D1 Dopamine Receptor: qHTS. D(1A) dopamine receptor (Homo sapiens), P21728. HEK293 T-REx D1 cells, calcium flux, agonist mode. activation, % at 2 µM. 360,000 tested, 1% active; also: 0% is about no effect
Target sequence (P21728 whole entry, looked up): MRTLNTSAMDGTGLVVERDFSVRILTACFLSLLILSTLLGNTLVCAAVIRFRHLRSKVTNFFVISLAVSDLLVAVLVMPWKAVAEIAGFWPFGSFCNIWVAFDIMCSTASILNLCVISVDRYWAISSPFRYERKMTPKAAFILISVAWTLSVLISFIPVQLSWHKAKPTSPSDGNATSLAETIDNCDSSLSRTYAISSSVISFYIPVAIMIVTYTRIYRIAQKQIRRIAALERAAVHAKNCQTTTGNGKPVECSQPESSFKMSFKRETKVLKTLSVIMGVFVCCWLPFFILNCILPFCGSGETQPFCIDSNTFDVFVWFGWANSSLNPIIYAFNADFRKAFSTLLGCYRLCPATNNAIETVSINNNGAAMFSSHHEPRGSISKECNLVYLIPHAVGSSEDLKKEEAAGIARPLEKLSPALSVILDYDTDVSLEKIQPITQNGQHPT
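Inducible HEK293 T-REx D1 cells, force-coupled to calcium signalling, were plated at 4000 cells/well with tetracycline and held overnight at 30 C. After no-wash calcium dye loading, compound-evoked calcium rise over 180 s flagged agonists.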
D1 antag = Antagonist of Human D 1 Dopamine Receptor: qHTS; activity change, negative = inhibition, % at 10 µM; AID 504652, 2011; HEK293 TREx D1 cells, calcium flux, dopamine EC80; stronger effect = lower value; 360,000 tested, 3.2% active; D(1A) dopamine receptor (Homo sapiens), P21728; in the data active = activity change below about -30%; also: % is scaled to controls: 0 for no effect and ±100 for the full control effect
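Antagonism measured as reduced calcium response to an EC80 dopamine addition following 180 s compound pre-read; cells were inducible HEK293 Trex D1 plated overnight at 30 C, read kinetically at 1 cycle/sec.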
TRHR agonist = qHTS for Small Molecule Agonists and Allosteric Enhancers of Human TRH Receptor: Primary Screen for Agonists | activation, % at 2 µM | 360,000 tested, 0.18% active | TRHR cells, calcium flux fluo-8, FDSS agonist mode | Thyrotropin-releasing hormone receptor (Homo sapiens), P34981 | AID 493084, 2011; also: 0% is about no effect
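Read-out: compound-evoked intracellular calcium rise in TRHR cells, fluo-8 dye, kinetic FDSS fluorescence at 1 s/cycle following a 10-cycle baseline. Cells cultured overnight before dye loading (30 min–1.5 h, RT).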
D1 potentiator = Potentiators of Human D1 Dopamine Receptor: qHTS; D(1A) dopamine receptor (Homo sapiens), P21728; HEK293 TREx D1 cells, calcium flux, dopamine EC20 potentiation; potentiation, % at 10 µM; 360,000 tested, 0.036% active; in the data active = potentiation above about 30%; also: 0% is about no effect
TRHR enhancer = qHTS for Small Molecule Agonists and Allosteric Enhancers of Human TRH Receptor: Primary Screen for Enhancers. TRHR cells, fluo-8 calcium fluorescence, EC20 TRH enhancement. enhancement, % at 2 µM. 360,000 tested, 0.66% active. AID 493056, 2011; in the data active = enhancement above about 30%; also: 0% is about no effect
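Enhancer read-out: after compound pinning and an initial kinetic agonist-mode read, an EC20 of TRH (10 nM final) was injected and fluo-8 calcium signal (Ex 480/Em 530) followed at 1 s/cycle for 100 cycles in TRHR-expressing cells.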
Active calls of the source: *; . = not tested or not shown. Only some compounds are listed: those with a hit (about 4.7% of all), similar ones and a draw of the others. Rule as the data show it, unless noted: active = activation above about 30%; inactive = the rest.

SMILES | D1 agonist | D1 antag | TRHR agonist | D1 potentiator | TRHR enhancer
CCCCN(CCCC)S(=O)(=O)c1ccc(C(=O)Nc2sc3c(c2C(N)=O)CCN(CC)C3)cc1 | 78* | 6 | 17 | 2 | 28
Cc1cccc(C)c1NC(=O)CSc1nnc(-c2cnccn2)n1C | 1 | -51* | 0 | -4 | 3
COCCNC(=O)c1ccc2c(=O)n(CCc3ccccc3)c(SCC(=O)CC(=O)OC)nc2c1 | 1 | -34* | 0 | -5 | -3
Cc1cccc(N2CCN(C(=O)C3CCN(S(=O)(=O)c4cccs4)CC3)CC2)c1C | -3 | -34* | -2 | -2 | -13
Cc1nnc(NC(=O)CSc2nccn2-c2ccc(F)cc2)s1 | 4 | 11 | 0 | -2 | 2
Cc1ccccc1Nc1nc(C#N)nc(NC2CCCC2)n1 | 3 | -13 | -1 | -5 | -4
COc1ccccc1NC(=O)CSc1nc2c(oc3ccccc32)c(=O)n1-c1ccc(C)cc1 | 6 | -39* | 1 | -4 | 1
O=C(Nc1ccc2c(c1)CCCN2C(=O)c1cccs1)c1cccc(F)c1 | 6 | -36* | 0 | -5 | -16
O=C(Cn1cc(S(=O)(=O)Cc2ccccc2Cl)c2ccccc21)Nc1ccc(F)cc1F | 5 | 1 | 1 | 0 | -3
Cc1cc(C)n(CCCNC(=O)c2ccco2)n1 | 1 | -31* | 0 | -6 | -5
CCCCNC(=O)c1onc(CSc2ccc(C)c(C)c2)c1C(=O)O | 1 | -32* | 0 | -1 | 3
O=C(CCCCCn1c(=S)[nH]c2ccc(N3CCOCC3)cc2c1=O)NC1CCN(Cc2ccccc2)CC1 | 0 | -32* | -1 | -8 | 3
O/N=C(\c1ccc(Cl)cc1)c1cc2ccccc2o1 | 32* | -16 | 1 | -3 | -1
CCOC(=O)c1cc(C#N)c(Oc2ccc(F)cc2)nc1-c1ccccc1 | 8 | -35* | 1 | -2 | 1
CCc1ccc(NC(=O)Nc2cccc(OC)c2)cc1 | 9 | -31* | 0 | -1 | 14
Cc1ccc(CNC(=O)C2CCC(CNS(=O)(=O)c3cccc4cccnc34)CC2)cc1 (stereo unspecified) | 8 | 0 | -1 | -5 | 1
Cc1c(-c2ccccc2)nc2ccccc2c1C(=O)Nc1ccncc1 | 2 | 37 | 1 | -9 | 21
Cc1ccc(C(=O)N2CCN(CCc3ccncc3)CC2)cc1 | 1 | -4 | 0 | 0 | 0
CCOc1ccccc1NC(=O)Cn1c(=O)n(Cc2ccccc2)c(=O)c2c1c1cc(C)ccc1n2C | 1 | 6 | 0 | -1 | 1
COc1ccc(CCNC(=O)c2cc(Sc3cccc(Cl)c3)nc3ccccc23)cc1OC | 3 | -18 | 0 | -3 | -8
Cc1ccc(NC(=O)CN(C)C(C)C(=O)Nc2ccc(S(=O)(=O)N3CCCC3)cc2)cc1 (stereo unspecified) | 3 | -3 | 1 | -16 | -9
O=C(NCc1ccccc1Cl)c1cc2c(s1)-c1ccccc1SC2 | 4 | -17 | 1 | -3 | -5
c1ccc(Cn2c(NCc3ccco3)nc3ccccc32)cc1 | 6 | -36* | 0 | 2 | -14
Cc1cccc(N2CCN(C(=O)c3ccc(CS(=O)c4cccc(Cl)c4)o3)CC2)c1C (stereo unspecified) | 9 | -14 | 0 | -2 | -10
O=C(NC1CC1)C1=C[C@@H](c2coc3ccccc3c2=O)C[C@@H](OCc2ccc(CO)cc2)O1 | 34* | 4 | 0 | 5 | 0
SMILES | D1 agonist | D1 antag | TRHR agonist | D1 potentiator | TRHR enhancer
Cc1cc(Cl)ccc1OCC(=O)Nc1ccccc1N1CCOCC1 | -1 | 25 | 0 | 6 | 10
CCN(C(=O)COC(=O)/C=C/c1cccc(Cl)c1)c1c(N)n(Cc2ccccc2)c(=O)[nH]c1=O | 8 | 0 | -1 | -3 | -3
COc1ccccc1-n1c(/C=C/c2c(C)n(C)c3ccccc23)nc2ccccc2c1=O | 18 | 2 | 6 | 0 | -20
Cc1cccc(OCC(O)Cn2c(=N)n(Cc3ccccc3)c3ccccc32)c1 (stereo unspecified) | 68* | -3 | 2 | -4 | 0
NC(=O)CNC(=O)C1CCCc2c1[nH]c1ccc(Cl)cc21 (stereo unspecified) | 2 | -4 | 1 | 4 | -1
Cc1ccc(-n2ncc(C(=O)NCCN3CCOCC3)c2C2CCN(C(=O)OC(C)(C)C)CC2)c(C)c1 | 1 | 12 | 1 | 2 | 5
CCc1ccc(NC(=O)CN2C(=O)CCSc3ccccc32)cc1 | 2 | 18 | 0 | 0 | 3
COc1cc(CNCc2c[nH]c3ccccc23)cc(OC)c1 | 26 | -40* | 1 | -6 | 5
COc1ccc(-n2nnc3c(SCc4ccccc4)ncnc32)cc1 | 16 | -6 | 1 | 3 | -2
Cc1cccc(CNC(=O)c2ccc(NC(=O)N3CCSc4ccccc43)cc2)c1 | 5 | 15 | -1 | -4 | 14
O=C(Cc1nnc(CNC(=O)c2ccccc2)s1)Nc1ccc(C(F)(F)F)cc1Cl | 0 | 4 | 0 | -1 | -4
Cc1cccc(C(=O)N2CCc3cc(-c4csc(NC(=O)CN5CCCC5)n4)ccc32)c1 | 7 | -31* | 0 | 7 | 2
CC(=O)N1CCCc2cc(S(=O)(=O)N3CCCC(C(=O)Nc4cccc(F)c4)C3)ccc21 (stereo unspecified) | 1 | 13 | 0 | -9 | 11
Cc1nc(SCc2ccc(Br)cc2)[nH]c(=O)c1C | 3 | -41* | 0 | -18 | -2
Cc1ccc2cc(CN(CC(C)C)S(=O)(=O)c3cccc4nonc34)c(=O)[nH]c2c1 | 3 | 0 | 0 | -1 | 4
COc1ccc(NC(=O)CSc2nnnn2-c2ccc(F)cc2)cc1 | 1 | 0 | 0 | 0 | 0
CC(=O)c1c(C)[nH]c(C(=O)NCc2ccccc2Cl)c1C | 8 | 15 | 0 | -3 | 34*
CC1CCCN(C(=O)CSCC(=O)Nc2nc(-c3cccs3)cs2)C1 (stereo unspecified) | 12 | -84* | 3 | . | -5
O=S(=O)(c1cccc(F)c1)N1CCC(Oc2ccc(-n3cnnn3)cc2)CC1 | 11 | -30* | 4 | 1 | -2
